Reference: PubChem BioAssay AID1159580 (chemical genetic matrix, 2015)
Where “and” joins values, the source holds several entries; their conditions need not be identical. Identical values can stand only once. The campaign covered roughly 5,500 compounds. About 2,000 (36%) were called active. Not shown: some 18% with an inconclusive outcome. Rule as the data show it: active = normalized growth mostly below about 0.91 (no sharp cut-off); inconclusive = no clear call, values can overlap the other calls; inactive = mostly above about 0.92. Some of the results follow. Some compounds were tested as several samples or in several runs, with calls that do not always agree.

Assay: chemical genetic growth profiling, strain panel (AID 1159580);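 also: tested at 20 µM; growth read once vehicle control cultures reached saturation at 30 °C; 1 = growth at the plate median or of vehicle wells; lower values mean less growth of the strain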
Conditions: growth OD

Measured: normalized growth

Fc1ccc(C(c2ccc(F)cc2)N2CCN(C/C=C/c3ccccc3)CC2)cc1
active: S. cerevisiae deletion strains, locus YKL160W, strain elf1, stronger effect = lower value 0.168 | S. cerevisiae deletion strains, locus YKR026C, strain gcn3, stronger effect = lower value 0.412 | S. cerevisiae deletion strains, locus YKR091W, strain srl3, stronger effect = lower value 0.444 | S. cerevisiae deletion strains, locus YLL001W, strain dnm1, stronger effect = lower value 0.293 | S. cerevisiae deletion strains, locus YLL026W, stronger effect = lower value 0.257 | S. cerevisiae deletion strains, locus YLL041C, strain sdh2, stronger effect = lower value 0.41 | S. cerevisiae deletion strains, locus YLR027C, strain aat2, stronger effect = lower value 0.306 | S. cerevisiae deletion strains, locus YLR039C, strain RIC1, stronger effect = lower value 1.36 [resistant] | S. cerevisiae deletion strains, locus YLR221C, strain rsa3, stronger effect = lower value 0.18 | S. cerevisiae deletion strains, locus YLR258W, strain gsy2, stronger effect = lower value 0.32 | S. cerevisiae deletion strains, locus YLR262C, strain YPT6 (second series), stronger effect = lower value 0.749 | S. cerevisiae deletion strains, locus YLR320W, strain mms22, stronger effect = lower value 0.137 | S. cerevisiae deletion strains, locus YLR342W, strain FKS1, stronger effect = lower value 0.25 | S. cerevisiae deletion strains, locus YLR357W, strain rsc2, stronger effect = lower value 0.544 | S. cerevisiae deletion strains, locus YLR370C, strain arc18, stronger effect = lower value 0.226 | S. cerevisiae deletion strains, locus YML120C, strain ndi1, stronger effect = lower value 0.24 | S. cerevisiae deletion strains, locus YMR058W, strain fet3, stronger effect = lower value 0.266 | S. cerevisiae deletion strains, locus YMR125W, strain sto1, stronger effect = lower value 0.17 | S. cerevisiae deletion strains, locus YMR129W, stronger effect = lower value 0.222 | S. cerevisiae deletion strains, locus YMR205C, strain PFK2, stronger effect = lower value 0.332 | S. cerevisiae deletion strains, locus YMR231W, strain pep5, stronger effect = lower value 0.794 | S. cerevisiae deletion strains, locus YNL071W, strain lat1, stronger effect = lower value 0.119 | S. cerevisiae deletion strains, locus YNL209W, strain ssb2, stronger effect = lower value 0.573 | S. cerevisiae deletion strains, locus YNL248C, strain rpa49, stronger effect = lower value 0.227 | S. cerevisiae deletion strains, locus YNL322C, strain KRE1 (second series), stronger effect = lower value 0.244 | S. cerevisiae deletion strains, locus YNR049C, strain mso1, stronger effect = lower value 0.334 | S. cerevisiae deletion strains, locus YOR001W, strain rrp6, stronger effect = lower value 0.314 | S. cerevisiae deletion strains, locus YOR070C, strain gyp1, stronger effect = lower value 0.126 | S. cerevisiae deletion strains, locus YOR080W, strain dia2, stronger effect = lower value 0.423 | S. cerevisiae deletion strains, locus YOR083W, strain WHI5, stronger effect = lower value 0.36 | S. cerevisiae deletion strains, locus YOR106W, strain vam3, stronger effect = lower value 0.33 | S. cerevisiae deletion strains, locus YOR265W, strain rbl2, stronger effect = lower value 0.251 | S. cerevisiae deletion strains, locus YOR270C, strain vph1, stronger effect = lower value 0.156 | S. cerevisiae deletion strains, locus YOR290C, strain snf2, stronger effect = lower value 0.245 | S. cerevisiae deletion strains, locus YPL051W, strain arl3, stronger effect = lower value 0.474 | S. cerevisiae deletion strains, locus YPL078C, strain atp4, stronger effect = lower value 0.316 | S. cerevisiae deletion strains, locus YPL106C, strain sse1, stronger effect = lower value 0.223 | S. cerevisiae deletion strains, locus YPL240C, strain hsp82, stronger effect = lower value 0.338
inactive: S. cerevisiae deletion strains, locus YJR075W, strain HOC1, stronger effect = lower value 0.952 | S. cerevisiae deletion strains, locus YKL009W, strain mrt4, stronger effect = lower value 0.965 | S. cerevisiae deletion strains, locus YKL068W, stronger effect = lower value 0.982 | S. cerevisiae deletion strains, locus YKL085W, strain MDH1 (second series), stronger effect = lower value 0.974 | S. cerevisiae deletion strains, locus YKL085W, strain MDH1, stronger effect = lower value 0.974 | S. cerevisiae deletion strains, locus YKL190W, strain CNB1, stronger effect = lower value 0.974 | S. cerevisiae deletion strains, locus YKR001C, strain vps1, stronger effect = lower value 0.972 | S. cerevisiae deletion strains, locus YLR058C, strain SHM2, stronger effect = lower value 0.981 | S. cerevisiae deletion strains, locus YLR102C, strain apc9, stronger effect = lower value 0.988 | S. cerevisiae deletion strains, locus YLR113W, strain HOG1, stronger effect = lower value 0.963 | S. cerevisiae deletion strains, locus YLR262C, strain YPT6, stronger effect = lower value 1.34 | S. cerevisiae deletion strains, locus YLR268W, strain sec22, stronger effect = lower value 0.933 | S. cerevisiae deletion strains, locus YLR330W, strain CHS5, stronger effect = lower value 0.988 | S. cerevisiae deletion strains, locus YLR342W, strain FKS1 (second series), stronger effect = lower value 0.981 | S. cerevisiae deletion strains, locus YLR371W, strain rom2, stronger effect = lower value 0.969 | S. cerevisiae deletion strains, locus YLR384C, strain iki3, stronger effect = lower value 0.957 | S. cerevisiae deletion strains, locus YLR418C, strain cdc73, stronger effect = lower value 0.993 | S. cerevisiae deletion strains, locus YML016C, strain PPZ1, stronger effect = lower value 0.992 | S. cerevisiae deletion strains, locus YML032C, strain rad52, stronger effect = lower value 0.948 | S. cerevisiae deletion strains, locus YML124C, strain tub3, stronger effect = lower value 0.991 | S. cerevisiae deletion strains, locus YMR078C, strain ctf18, stronger effect = lower value 0.966 | S. cerevisiae deletion strains, locus YMR223W, strain ubp8, stronger effect = lower value 0.988 | S. cerevisiae deletion strains, locus YMR263W, strain SAP30, stronger effect = lower value 0.968 | S. cerevisiae deletion strains, locus YMR307W, strain GAS1, stronger effect = lower value 1.28 and 0.996 | S. cerevisiae deletion strains, locus YNL067W, strain RPL9B, stronger effect = lower value 0.964 | S. cerevisiae deletion strains, locus YNL128W, strain TEP1, stronger effect = lower value 0.969 | S. cerevisiae deletion strains, locus YNL183C, strain NPR1, stronger effect = lower value 0.927 | S. cerevisiae deletion strains, locus YNL197C, strain WHI3, stronger effect = lower value 1.08 | S. cerevisiae deletion strains, locus YNL233W, strain BNI4, stronger effect = lower value 0.981 | S. cerevisiae deletion strains, locus YNL250W, strain rad50, stronger effect = lower value 0.992 | S. cerevisiae deletion strains, locus YNL271C, strain bni1, stronger effect = lower value 0.984 | S. cerevisiae deletion strains, locus YNL298W, strain CLA4, stronger effect = lower value 0.99 | S. cerevisiae deletion strains, locus YNL307C, strain MCK1, stronger effect = lower value 0.992 | S. cerevisiae deletion strains, locus YNL322C, strain KRE1, stronger effect = lower value 0.989 and 0.962 | S. cerevisiae deletion strains, locus YNR052C, strain pop2, stronger effect = lower value 0.933 | S. cerevisiae deletion strains, locus YOL006C, strain TOP1, stronger effect = lower value 0.81 | S. cerevisiae deletion strains, locus YOL012C, strain htz1 1.09 | S. cerevisiae deletion strains, locus YOL147C, strain pex11, stronger effect = lower value 0.984 | S. cerevisiae deletion strains, locus YOR061W, strain CKA2, stronger effect = lower value 0.982 | S. cerevisiae deletion strains, locus YOR069W, strain VPS5, stronger effect = lower value 0.995 | S. cerevisiae deletion strains, locus YOR083W, strain WHI5 (second series), stronger effect = lower value 1.05 | S. cerevisiae deletion strains, locus YOR136W, strain idh2, stronger effect = lower value 0.989 | S. cerevisiae deletion strains, locus YOR144C, strain elg1, stronger effect = lower value 0.982 | S. cerevisiae deletion strains, locus YOR184W, strain ser1, stronger effect = lower value 1.03 | S. cerevisiae deletion strains, locus YOR231W, strain MKK1, stronger effect = lower value 1 | S. cerevisiae deletion strains, locus YOR316C, strain cot1, stronger effect = lower value 0.967 | S. cerevisiae deletion strains, locus YPL055C, strain LGE1, stronger effect = lower value 0.96 | S. cerevisiae deletion strains, locus YPL241C, strain CIN2, stronger effect = lower value 0.981 | S. cerevisiae deletion strains, locus YPL256C, strain CLN2, stronger effect = lower value 0.97 | S. cerevisiae deletion strains, locus YPR119W, strain clb2, stronger effect = lower value 0.979 | S. cerevisiae deletion strains, locus YPR141C, strain kar3, stronger effect = lower value 0.999 | S. cerevisiae deletion strains, locus YPR163C, strain tif3, stronger effect = lower value 0.959 | S. cerevisiae deletion strains, locus YPR167C, strain met16, stronger effect = lower value 0.964 | S. cerevisiae deletion strains, strain wtn01, stronger effect = lower value 0.957 | S. cerevisiae strains, strain wild type, stronger effect = lower value 0.984
0.959 (inactive) and 0.788 (active): S. cerevisiae deletion strains, locus YNL153C, strain GIM3, stronger effect = lower value
